Measured values from PubChem BioAssay AID2806 (Sanford-Burnham Center for Chemical Genomics, 2010).
In all, about 330,000 compounds went through this assay and about 660 (0.2%) were called active. This is one part of a sample in which actives are shown more often than they occur.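 Rule for the calls: active = inhibition of at least 40% at 10 µM in the primary screen; inactive = the rest.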

test system: intestinal alkaline phosphatase [Mus musculus]; experiment: mouse intestinal phosphatase enzyme inhibition – biochemical, luminescence, uHTS, primary screen (AID 2806); details: purified mouse IAP, CDP-Star luminescence, 30 min; at 10 µM; active compounds read high;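 note: plate controls were DMSO with enzyme for no effect and no enzyme wells for full effect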

inhibition, inactive:
COc1cccc(C(=O)OCc2cc(=O)oc3c(C)c(C)ccc23)c1OC 8.2%
CCn1c(C)c(C)c2cc(C(=O)N3CCN(c4cccc(C)c4C)CC3)ccc21 1.5%
CN1CCCc2cc(C#N)c(=O)[nH]c21 5.2%
CCOc1ccc(N2C(=O)CN(c3cccc4ccccc34)C2=S)cc1 -14.2%
COc1ccc(N2CCN(S(=O)(=O)c3cc4c5c(c3)C(C)C(=O)N5CCC4)CC2)cc1 (configuration not stated) -7.1%
Cc1ccc(-c2nn(-c3ccccc3)cc2/C=C2\SC(=S)N(CCCCCC(=O)O)C2=O)o1 14.7%
Cc1ccc(S(=O)(=O)NCCSC(C)(C)C)cc1 -3.9%
CS(=O)(=O)N(CC(=O)NC1CCCC1)Cc1ccc(F)cc1 3.3%
O=C(COC(=O)c1cnccn1)Nc1ccc(Cl)cc1C(F)(F)F 4.7%
Cc1cc(C)c(S(=O)(=O)NCCCN2CCOCC2)cc1Br 6.6%
COc1ccc(OCCCC(=O)OC(C)C(=O)Nc2ccccc2[N+](=O)[O-])cc1 (configuration not stated) 1.5%
Cc1ccc(S(=O)(=O)N2CCN(CC(=O)N/N=C/c3cc([N+](=O)[O-])ccc3Cl)CC2)cc1 14.9%
CCCCN(C)CCNC(=O)C1CCCN(S(=O)(=O)c2cccc3nsnc23)C1 (configuration not stated) 4.9%
O=S(=O)(NCc1ccc2c(c1)OCO2)c1cccc2nsnc12 -5.4%
O=C1/C(=C\c2ccccc2Cl)SC(=S)N1CCC(=O)N1CCCc2ccccc21 23.1%
COc1ccc(OC)c(-c2csc(NC(=O)COC(=O)C3CC3)n2)c1 6.9%
Cc1cc(-c2ccc(S(=O)(=O)N3CCc4ccccc4C3)s2)on1 4.5%
CCOC(=O)C(NS(=O)(=O)c1ccc(C)cc1)(C(F)(F)F)P(=O)(OCC(C)C)OCC(C)C (configuration not stated) 2.8%
C=CCSc1nc(N)cc(=O)[nH]1 4.4%
C[C@H](NC(=O)[C@@H]1Cc2ccccc2CN1C(=O)OC(C)(C)C)C(=O)NC1CCCC1 -2.7%
CC(=O)Nc1ccc(NS(=O)(=O)c2ccc3c(c2)NC(=O)CC(=O)N3)cc1 1.9%
Cn1c2c(c(=O)n(C)c1=O)C1c3ccccc3OCC1C(C)(C)O2 (configuration not stated) 8.7%
O=C(COC(=O)Cn1[nH]c(=O)c2ccccc2c1=O)Nc1c(Cl)cccc1C(F)(F)F 4.1%
CCN(c1ccccc1)S(=O)(=O)c1ccc(N)cc1 -11.2%
Cc1ccccc1CN1CCC(C(=O)Nc2ccc(Oc3cccnc3)cc2)CC1 -39.6%
COc1ccc(CNC(=O)C2CCCC2)cc1 4.3%
Cc1ccccc1NC(=O)C1CCCN(C(=O)NCc2ccccc2)C1 (configuration not stated) -10.1%
Brc1cnc(N2CCCC2)nc1N1CCCCC1 1.2%
O=C(CCSCCc1ccccn1)Nc1nccs1 -7%
COC(=O)c1ccc(CNC(=O)C2CCC(=O)N(Cc3cccc(F)c3)C2)cc1 (configuration not stated) 2.3%
COc1cc(C2CC(=O)c3cnc(NC(C)=O)nc3C2)cc(OC)c1OC (configuration not stated) 6.1%
O=c1c(F)cn(C2CCCO2)c(=O)n1Cc1ccccc1Cl (configuration not stated) -1.3%
Cc1ccc(N2C(=O)c3ccccc3C2(O)c2ncc[nH]2)cc1 (configuration not stated) -9%
O=C1C=C(c2cc(C(F)(F)F)cc(C(F)(F)F)c2)C[C@@H](c2ccc3c(c2)OCO3)C1 13.5%
Fc1ccccc1/C=C1\CCCC2=C1Nc1ncnn1C2c1ccccc1F (configuration not stated) 0%

inhibition, active:
COc1cccc(/C=N\NC(=O)C2=NNC(=O)C2C)c1O (configuration not stated) 61.4%
CCCC(=O)Nc1ccc(C(=O)N/N=C/c2ccc[nH]2)cc1 40.9%
